These results are taken from PubChem BioAssay.

One may read the AC50 as the midpoint of the concentration-response curve, whichever way the signal moves.

A short description of assay [1]: viability loss in pontine glioma line – cell-based, SU-DIPG-XVII, MIPE5.0, CellTiter-Glo, qHTS, dose response (AID 1347060).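 On AC50: cells exposed to compound for 48 hours before viability readout.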 The conditions noted are these: CellTiter-Glo ATP luminescence. In general terms: Cellular ATP, detected with luciferase, serves as a proxy for viable cell number.
Assay [2] in a line: viability loss in pontine glioma line – cell-based, SU-DIPG-XXV, MIPE5.0, CellTiter-Glo, qHTS, dose response (AID 1347065).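 Further: cells exposed to compound for 48 hours before ATP readout.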 The following applies: CellTiter-Glo ATP luminescence.
Assay [3] in a line: growth inhibition of DIPG cells – cell-based, MIPE4.0 library, CellTiter-Glo luminescence, qHTS (AID 1347066; cut-off not given, nearly all actives have AC50 up to about 30 µM;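 further: cells exposed to compound for 48 hours before readout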). The conditions noted are these: SU-DIPG-VI viability, CellTiter-Glo ATP luminescence.
Assay [4] is described as follows: JHH-DIPG-1 glioma cell viability, MIPE5.0 library, CellTiter-Glo luminescence, qHTS (AID 1347067).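 Further: cells exposed to compound for 48 hours before readout.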 The following applies: JHH-DIPG-1 glioma viability, CellTiter-Glo ATP luminescence.
The nature of assay [5]: viability loss with induced miR-34 in A549 – imaging, A549 dox-inducible miR-34, nuclei and caspase counts, primary screen (AID 1347080;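 active means compounds whose cell count with miR-34 switched on is under 0.7 times the count with it off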). The conditions noted are these: A549 miR-34 inducible, Hoechst nuclei count, 48 h.
Assay [6] in a line: MELAS cybrid and Rieske KO viability enhancers – cell-based, MELAS cybrids, Rieske KO mouse fibroblasts, CellTiter-Glo, primary screen (AID 1508586;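 active means mean z-score across replicates of 1.96 or higher in either the MELAS or the Rieske mutant cell line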;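 further: z relative to plate mean and SD of compound and empty wells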). The conditions noted are these: low glucose.
The nature of assay [7]: growth inhibition of DIPG cells – cell-based, MIPE5.0 library, qHTS (AID 1347068; cut-off not given, nearly all actives have IC50 up to about 30 µM). The following applies: SU-DIPG-XXV viability. On the technique in general: Quantitative high-throughput screening tests each substance at several concentrations.

Results filed as inconclusive are left out. Calls of active or inactive are those of the source. Unless noted, cut-off not given; nearly all actives show AC50 up to about 26 µM.

As to `CCS(=O)(=O)N1CC(CC#N)(n2cc(-c3ncnc4[nH]ccc34)cn2)C1`, the AC50 in assay [1] and in assay [2] was 18.6 µM (active) in each case. Moreover, the molecule was called inactive in assay [3] and in assay [4]. Besides, the fold change in assay [5] (stronger effect = lower value, cell number ratio, induced over uninduced) was 0.973 (inactive); in assay [5] (measured here: relative caspase fold change +Dox/-Dox), 0.869. Besides, the cell count was found to be 8770 in assay [5] (measured here: total cells with miR-34 induction, stronger effect = lower value) and 9020 in assay [5] (measured here: total cells without miR-34 induction). The z-score in assay [6] (MELAS cybrid survival, CellTiter-Glo 48 h, stronger effect = higher value) was -0.48 (inactive); in assay [6] (Rieske KO mouse fibroblast survival, CellTiter-Glo 72 h) it was 0.0326.
Consider `CCc1c(C(=O)NNC(=O)[C@@H](O)c2cc(F)cc(F)c2)ccc(O)c1C`, for which the outcome in assay [1], in assay [2] and in assay [4] was inactive.
For the molecule `Cc1c(-c2ccnn2C)cc(C(=O)NCc2ccc(S(C)(=O)=O)cn2)c(=O)n1-c1cccc(C(F)(F)F)c1`, the call in assay [1], in assay [2] and in assay [4] was inactive.
For the molecule `Cc1nnc(C[C@@H]2C=C(c3ccc(Cl)cc3)c3ccccc3-n3c(C)nnc32)o1`, the AC50 was 26.3 µM (active) in assay [1], 14.8 µM (active) in assay [2] and 18.6 µM (active) in assay [4].
For the molecule `Cc1c(NC(=O)c2cc3c(s2)CCCC3)cccc1-c1cn(C)c(=O)c(Nc2ccc(C3C(=O)N(C)CCN3C)cc2)n1` (configuration not stated), the AC50 was 23.5 µM (active) in assay [1], 18.6 µM (active) in assay [2] and 18.6 µM (active) in assay [4].
For `CO[C@@H]1C(N(C)C(=O)c2ccccc2)C[C@H]2O[C@]1(C)n1c3ccccc3c3c4c(c5c6ccccc6n2c5c31)C(=O)NC4=O` (some centres not stated), the AC50 in assay [1] and in assay [2] was 0.934 µM (active) each time. Further, in assay [3], the outcome was inactive.
For the molecule `CCN(CC)CCCC[C@H](NC(=O)[C@H](CC(C)C)NC(=O)[C@H](C)NC(=O)[C@H](Cc1ccccc1)NC(=O)c1ccc(C(C)(C)C)cc1)C(=O)N[C@@H](CO)C(=O)OC`, the molecule was called inactive in assay [1], in assay [2], in assay [4] and in assay [7].
For the molecule `CC[C@H](NC(=O)[C@H](CS(=O)(=O)CC1CC1)N[C@@H](c1ccc(F)cc1)C(F)(F)F)C(=O)C(=O)NC1CC1`, the molecule was called inactive in assay [1], in assay [2] and in assay [4].
Consider `O=C1NC(=O)[C@@H](c2c[nH]c3ccccc23)[C@H]1c1cn2c3c(cccc13)CCC2`, for which the AC50 in assay [1] is 0.525 µM (active); in assay [2], 0.742 µM (active); in assay [4] it was 1.66 µM (active).
For `COc1ccc2[nH]c3c(c2c1)CCN[C@]31CS[C@@H]2c3c(OC(C)=O)c(C)c4c(c3[C@H](COC1=O)N1[C@@H]2[C@H]2c3c(cc(C)c(OC)c3O)C[C@@H]([C@@H]1O)N2C)OCO4`, in that order: 0.000959 µM (active), 0.0034 µM (active) and 0.00135 µM (active).
With `O=c1c(-c2ccc(O)cc2)coc2c([C@@H]3O[C@H](CO)[C@@H](O)[C@H](O)[C@H]3O)c(O)ccc12`, the molecule was classed as inactive in assay [1], in assay [2], in assay [4] and in assay [7].
In the case of `Nc1cc(COc2c(Cl)cc(C[C@H](N)C(=O)O)cc2Cl)c2oc(-c3ccccc3)nc2c1`, the result in assay [1], in assay [2], in assay [4] and in assay [7] was inactive.
Consider `O=C(Nc1nnc(-c2ccco2)o1)c1cc(-c2ccccc2)nc2ccccc12`, for which the AC50 was 26.3 µM (active) in assay [1], 20.9 µM (active) in assay [2] and 14.8 µM (active) in assay [3]. The call in assay [7] was inactive.
On to `CC(C)(C)Sc1c(CC(C)(C)C(=O)O)n(Cc2ccc(Cl)cc2)c2ccc(OCc3ccc4ccccc4n3)cc12`, for which the AC50 is 20.9 µM (active) in assay [1], 20.9 µM (active) in assay [2] and 18.6 µM (active) in assay [4]. Moreover, in assay [7], the molecule was called inactive.
`O=C(Cc1ccccc1)Nc1nnc(CCSCCc2nnc(NC(=O)Cc3ccccc3)s2)s1`: the call in assay [1] and in assay [7] was inactive. In addition, the AC50 in assay [2] was 11.8 µM (active); in assay [4], 14.8 µM (active).
In the case of `Cc1cc(C)c(S(=O)(=O)N(CCc2cccc(Br)c2)Cc2ccc(-c3cccc(S(C)(=O)=O)c3)cc2)c(C)c1`, the result in assay [1], in assay [2], in assay [4] and in assay [7] was inactive.
For `O=C(Nc1nccs1)C(c1cc(F)ccc1O)N1Cc2ccccc2C1=O` (configuration not stated), the molecule was called inactive in assay [1], in assay [2], in assay [4] and in assay [7].
For the molecule `Fc1ccc2[nH]ccc2c1-c1nc(N2CCOCC2)c2sc(CN3CCN(CC4CC4)CC3)cc2n1`, the AC50 in assay [1] is 20.9 µM (active); in assay [2], 23.5 µM (active); in assay [4], 23.5 µM (active).
Take `C[C@@H]1COCCN1c1cc(-c2ccnn2C)c2ccnc(-c3ccn[nH]3)c2n1`: the AC50 was 1.48 µM (active) in assay [1], 1.86 µM (active) in assay [2] and 5.25 µM (active) in assay [4].
